HT1080-NT tox: kills 2HG-producing HT-1080-NT fibrosarcoma cells; HT-1080-NT fibrosarcoma viability, CellTiter-Glo ATP luminescence, 48 h; Potency, µM (doses to about 46.1 µM), without a hit: top-dose activity, negative = less viability, actives largely listed as cytotoxic; 1.6% of 360,000 active;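 note: NT is the 2HG producing partner of a matched IDH1 knockdown line; potency is the fitted concentration of half-maximal effect; 0% = DMSO-treated cells and -100% = media-only wells without cells; nearly all actives have a fitted effect of over 55% in size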
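Luminescent CellTiter-Glo readout after 48 hours of compound exposure at 37 degrees C defined viability of HT-1080-NT cells. Activity was normalized to DMSO wells and cell-free media wells; concentration-response curves were fitted and assigned curve classes.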
HT1080 IDH1KD tx: toxicity to HT-1080 IDH1 knockdown cells (counter line); AID 686971; 2% of 360,000 active; HT-1080 IDH1 knockdown viability, ATP luminescence, 48 h; Potency, µM (top dose mostly 46.1 µM), for inactives: top-dose activity, negative = toxicity, usual class: cytotoxic;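 note: potency is the fitted concentration of half-maximal effect; 0% = DMSO wells and -100% = cell-free medium wells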
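Knockdown cells (IDH1KD HT-1080) received compounds 2 h after plating at 750 cells/well and were kept 48 h at 37 °C in 5% FBS RPMI. A CellTiter-Glo luminescence read gave % activity for curve fitting.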
DT40 TDP1 CPT: growth inhibition of DT40 Tdp1-/-;hTDP1 cells with camptothecin (screen for TDP1 inhibitors); chicken DT40 Tdp1-/-;hTDP1 cells + 20 nM CPT, ATP luminescence, 48 h; Potency, µM (highest dose often 46.2 µM), for inactives: at the top dose activity change, negative = growth inhibition, usual class: inhibitors; 12% of 420,000 active; note: potency is the fitted concentration of half-maximal effect; nearly all actives have a fitted effect of over 55% in size
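Chicken DT40 Tdp1-/- cells complemented with human TDP1, 400 cells/well, exposed to compounds plus 20 nM camptothecin for at least 48 h at 37 C; viability read as ATP content by CellTiter-Glo luminescence.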
TDP1 cell noCPT: qHTS for Inhibitors of human tyrosyl-DNA phosphodiesterase 1 (TDP1): qHTS in cells in absence of CPT. DT40 Tdp1-/- hTDP1 cells, no CPT, ATP luminescence, 48 h. Potency, µM (series often up to 46.2 µM), for the others: at the top dose activity change, negative = growth inhibition, hits mostly inhibitors. 15% of 420,000 active. AID 686978, 2013; note: potency is the fitted concentration of half-maximal effect; nearly all actives have a fitted effect of over 55% in size
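Stably hTDP1-transfected Tdp1-null chicken DT40 cells were treated with library compounds minus camptothecin and grown for at least 48 hr at 37 °C, after which cellular ATP was quantified by luminescence.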
IL1B secr inh: inhibitors of inflammasome signaling (IL-1 beta secretion) | THP-1 LPS/ATP IL-1B secretion, AlphaLISA, 16 h; stronger effect = lower value | activity change, % at 57.5 µM | AID 743279 | 4.7% of 360,000 active; in the data active = activity change below about -50%; inconclusive = mostly about -30% to -49%
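THP-1 cells pretreated 1 hr with compounds (up to 57.5 uM final), then stimulated with LPS (250 ng/mL final) plus ATP (1.25 mM final); secreted IL-1B measured by AlphaLISA after 16 hr, decreased signal indicating inhibition.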
* hit, by the source's call; ? = inconclusive; . = no result shown; ! = not confirmed by another sample; [ ] = dose if it differs, or a comment. Sampled rows, rich in hits. Any-hit rate of the full collection: about 19%. Unless noted, calls come from the whole dose curve; as a rule, active = well fitted curve in the direction sought with a large enough effect; inconclusive = small, poorly fitted or top-dose-only effect, or another doubt; inactive = no such curve, though single readings can be large; an effect the other way counts as inactive or inconclusive. Unless noted, % is set by controls: 0 for no effect and ±100 for the full control effect.

SMILES | HT1080-NT tox | HT1080 IDH1KD tx | DT40 TDP1 CPT | TDP1 cell noCPT | IL1B secr inh
CCn1ncc([N+](=O)[O-])c1C(=O)Nc1c(C)nn(Cc2ccc(F)cc2)c1C | 0% | 0% | -2% | -8% | 6
Cc1cccc(C)c1N=Nc1c(C)cc(O)cc1C | ? | 21µM* | 13% | -26% | -89*
COc1ccc(-n2c(CNc3ccc(C)cc3)nnc2SCC(=O)Nc2nc(-c3ccccc3)cs2)cc1 | -2% | -1% | 5.6µM* | 10µM* | 40
O=c1[nH]c(O)c(/C=C2\C=Nc3ccccc32)[nH]1 | 4% | 1% | 7% | 16% | 16
CC(=O)OC1COC(n2c(O)c(N=NC(N)=S)c3ccccc32)C(OC(C)=O)C1OC(C)=O (centres undefined) | 8% | 13% | -25% | 0% | 7
Cc1ccc(S(=O)(=O)N2CCCC(c3nc4c(nnn4Cc4ccc5c(c4)OCCO5)c(=O)[nH]3)C2)cc1 (centres undefined) | 9% | 8% | ? | ? | ?
O=C(COc1ccc(Cl)cc1)Nc1cc(S(=O)(=O)N2CCCCC2)ccc1N1CCCCC1 | -5% | 16% | 2.9µM* | 10µM* | 14
CCCC(O)(c1ccc(Cl)cc1)C(CN1CCOCC1)c1ccccc1 (centres undefined) | 13% | 3% | ? | ? | 37
COc1ccc(-c2[nH]c(-c3ccc4c(c3)OCO4)nc2-c2ccccc2)cc1 | ? | ? | ? | ? | -64*
O=C(CSc1nnc(-c2ccccc2)n1-c1ccccc1)c1cccs1 | -2% | -2% | ? | 12µM* | -23
COc1ccc(NCc2nc3ccccc3n2CCOc2ccc(C)cc2)cc1 | 18µM* | ? | 16µM* | 16µM* | -95*
COC(=O)c1cc(NS(=O)(=O)c2ccc(NC(C)=O)cc2)ccc1Cl | -24% | -9% | ? | ? | -74*
O=C(CSc1nnc(-c2ccc(Cl)cc2)n1Cc1ccco1)c1cccs1 | ? | -9%[9.24 µM] | ? | 21µM* | -6
CN(C(=O)c1cccc(NC(=O)Cc2ccc(NC(=O)C3CCN(C(=O)C4CCCCC4)CC3)cc2)c1)C1CC1 | 4% | 9% | -6% | ? | 1
O=c1[nH][nH]cc1C=NCc1cccc(C(F)(F)F)c1 | -2% | -6% | 1% | -10% | 9
O=C(CNc1cccc(Cl)c1)NNC(=S)NCc1ccccc1 | -21% | -12% | ? | 23µM* | -12
Cn1c(C(=O)N2CCC(C(=O)NCc3ccccc3)CC2)cc2sccc21 | 3% | 1% | -4% | 1% | -10
CC1CN(S(=O)(=O)c2cccc(C(=O)N=c3sccn3C)c2)CC(C)O1 (centres undefined) | -12% | -3% | 18µM* | ? | -2
c1ccc2c(c1)ncn2CCn1cnc2ccccc21 | 18% | 16% | -14% | -6% | -5
Cc1ccccc1OCc1nnc(SCc2nc3ccccc3c(=O)[nH]2)n1C | 13% | 6% | 5% | -2% | 10
O=C(Nc1ccc2c(c1)OCO2)c1cc(C2CCCCN2C(=O)c2ccccc2)on1 (centres undefined) | -20% | 1% | 13µM* | 9.2µM* | -1
COc1ccc(CN2CCC2(C)C(=O)Nc2ccc(OC)c(OC)c2)cc1 (centres undefined) | -1% | 5% | ? | ? | -10
O=C(c1ccc(Cl)c(S(=O)(=O)N2CCOCC2)c1)N1CCc2ccccc2C1 | 0% | -13% | ? | ? | -64*
O=[N+]([O-])c1ccccc1C(=Nc1ccccc1)c1c(O)cc(O)cc1O | -2% | 1% | ? | 18µM* | 0
COc1ccc(-c2ccc3c(c2)S(=O)(=O)c2cccc(C(=O)NC[C@@H]4CCCO4)c2C3=O)cc1OC | 2% | -15% | ? | ? | 4
SMILES | HT1080-NT tox | HT1080 IDH1KD tx | DT40 TDP1 CPT | TDP1 cell noCPT | IL1B secr inh
C[C@@H]1CC(=O)NN=C1c1ccc(NN=C(C#N)C#N)cc1 | . | . | 11µM* | 9.4µM* | .
CCN(C)C1CN(Cc2cn(CCCC(=O)OC)nn2)S(=O)(=O)C1 (centres undefined) | 24% | 1% | -8% | -1% | 48
O=C(CN1Cc2ccccc2OC(c2ccsc2)C1)N1CCN(Cc2ccc3c(c2)OCO3)CC1 (centres undefined) | . | . | -11%[9.04 µM] | 23µM* | .
COc1ccc(NC(C)=O)cc1S(=O)(=O)Nc1ccc(OCc2ccccc2)cc1 | -20% | -20% | 16µM* | 15µM* | 10
CC(=O)N1CCCc2cc(S(=O)(=O)Nc3ccccc3C)ccc21 | 7% | 5% | 2% | -21% | 7
CCN1C(=O)C(O)(CC(=O)c2cc(C)ccc2C)c2ccccc21 (centres undefined) | 0% | 0% | -27% | -18% | 13
COc1ccc(-n2c(=O)c(CCC(=O)N3CCC(C)CC3)nc3ccccc32)cc1 | -1% | 0% | 18µM* | ? | -4
CCc1nn2c(=O)cc(COC(=O)c3ccccc3)nc2s1 | . | . | -15% | -2% | .
COc1ccc(CC(N)c2csc(NC(=O)Nc3ccc(F)cc3)n2)cc1 (centres undefined) | ? | ? | 23µM* | 13µM* | -65*
CC1(C(=O)NS(=O)(=O)c2ccc(Cl)s2)CCN1C(=O)C1CCCCC1 (centres undefined) | 13% | 0% | 5% | 7.3µM* | 31
Cc1ccccc1NC(=O)c1ccccc1OCC(=O)Nc1ccc(Br)cc1 | . | . | ? | 14µM* | .
CC(C)=C[C@@H]1C[C@H](C)[C@H]2CC[C@H](C)c3c(O)c(O)c(C)c1c32 | -1% | -4% | 21µM* | ? | -8
Cc1nc(N2CCCCC2)sc1C(=O)c1ccc(SCCO)c([N+](=O)[O-])c1 | -12% | -18% | ? | 18µM* | -54*
COc1ccc(NC(=O)Cn2c(=O)oc3cc(S(=O)(=O)NCc4ccccc4)ccc32)c(OC)c1 | . | . | 8.2µM* | 6.5µM* | .
COC(=O)c1ccc(C)c(NC(=O)CCCN2C(=O)NC(C)(C)C2=O)c1 | 10% | 9% | 0% | 3% | 4
CC(=O)Nc1ccc(OS(=O)(=O)c2ccc(Cl)cc2)cc1 | -2% | 0% | -8% | -26% | -10
Cc1cc(Nc2ccc([N+](=O)[O-])cc2)nc2ccccc12 | ? | ? | 0% | -7% | 0
CCOc1ccc(CCNC(=O)c2ccc(CS(=O)Cc3cccc(Cl)c3)o2)cc1 (centres undefined) | -28% | -15% | ? | 15µM* | ?

Screening data deposited in PubChem by National Center for Advancing Translational Sciences (NCATS).
